Consider 35 compounds from PubChem BioAssay.

Molecules are shown by their SMILES. Records with an inconclusive call do not appear. The source made the active and inactive calls. Unless noted, the limit is not given here; nearly all actives have AC50 up to about 26 µM.

The first assay in a line: growth inhibition of DIPG glioma cells, dose response, cell-based, SU-DIPG-XIII, MIPE5.0, CellTiter-Glo, qHTS (AID 1347064; cut-off not given, nearly all actives have AC50 up to about 23 µM;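 as to AC50: cells exposed to compound for 48 hours before the viability read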). The conditions noted are these: SU-DIPG-XIII viability, CellTiter-Glo ATP luminescence.
One may read the AC50 as the midpoint of the concentration-response curve, whichever way the signal moves. For `Cc1ncc(-c2ccnc(Nc3ccc(S(C)(=O)=O)cc3)n2)n1C(C)C`, the AC50 was 3.72 µM (active).

As to `CC(N[C@H]1CCCC[C@@H]1NC(=O)c1ccc(Cl)cc1)c1cccc2ccccc12` (stereo not given in full), the half-maximal activity concentration (AC50) was 7.42 µM (active).

With `C/C(O)=C(\C#N)C(=O)Nc1ccc(C(F)(F)F)cc1`, the result was inactive.

For `CN1N=C(N)c2cn([C@@H]3O[C@H](COP(=O)(O)O)[C@@H](O)[C@H]3O)c3ncnc1c23`, the AC50 was 1.66 µM (active).

With `CNC(=O)c1cccc(-c2ccc3c(N4CCOC[C@@H]4C)nc(N4CCOC[C@@H]4C)nc3n2)c1`, the AC50 was 0.118 µM (active).

Regarding `COc1ccc(-c2ccc3c(N4CCOCC4)nc(N4C[C@@H](C)O[C@@H](C)C4)nc3n2)cc1CO`, the AC50 was 4.17 µM (active).

Turning to `CCOc1cc2ncc(C#N)c(Nc3ccc(OCc4ccccn4)c(Cl)c3)c2cc1NC(=O)/C=C/CN(C)C`, the AC50 is 5.9 µM (active).

As for `N#CCNC(=O)c1ccc(-c2ccnc(Nc3ccc(N4CCOCC4)cc3)n2)cc1`, the AC50 was 13.2 µM (active).

In the case of `COC(=O)c1ccc2c(C(=Nc3ccc(N(C)C(=O)CN4CCN(C)CC4)cc3)c3ccccc3)c(O)[nH]c2c1`, the AC50 was 2.09 µM (active).

Turning to `COc1cc2nccc(Oc3ccc(NC(=O)Nc4cc(C)on4)c(Cl)c3)c2cc1OC`, the AC50 was 9.34 µM (active).

A further assay is described as follows: viability loss in pontine glioma line – cell-based, SU-DIPG-XXV, MIPE5.0, CellTiter-Glo, qHTS, dose response (AID 1347065).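 Also: cells exposed to compound for 48 hours before ATP readout.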 Conditions: CellTiter-Glo ATP luminescence.
As for `O[C@@H](COc1cccc2ncccc12)CN1CCN(C2c3ccccc3[C@@H]3[C@H](c4ccccc42)C3(F)F)CC1` (stereo not given in full), the AC50 was 13.2 µM (active).

On to `NCc1c[nH]c(=S)n1[C@H]1CCc2c(F)cc(F)cc2C1`, for which the outcome was inactive.

With `C[C@H]1[C@H](O)O[C@@H]2O[C@@]3(C)CC[C@H]4[C@H](C)CC[C@@H]1[C@@]24OO3`, the AC50 was 7.42 µM (active).

Regarding `C#CCN(C)CC1=Cc2ccccc2Oc2ccccc21`, the compound was called inactive.

`Cc1cc(Nc2cc(CN3CCOCC3)c3nc(C)c(Cc4ccc(Cl)cc4F)n3n2)n[nH]1`: the AC50 was 1.18 µM (active).

For `COc1cc(F)c(C(C)C)cc1-c1ccc(C(F)(F)F)cc1CN1C(=O)O[C@H](c2cc(C(F)(F)F)cc(C(F)(F)F)c2)[C@@H]1C`, the compound was classed as inactive.

Consider `COc1cc(C(C)C)c(Oc2cnc(NC(CO)CO)nc2N)cc1I`, for which the call was inactive.

For the compound `CC1=C[C@@H]2[C@H]([C@@H](O)C[C@@]3(C)[C@H]2C[C@@H](C)[C@]3(O)C(=O)CO)[C@@]2(C)Cc3cnn(-c4ccccc4)c3C=C12`, the AC50 was 7.42 µM (active).

`CCN(CC)CCCCNc1ncc2c(n1)N(C)C(=O)N(c1c(Cl)c(OC)cc(OC)c1Cl)C2`: the AC50 is 0.372 µM (active).

In the case of `COc1ccccc1[C@H](c1cccc2ccccc12)[C@@](C)(C#N)C(=O)N1CCC(c2cccc(C(F)(F)F)c2)CC1`, the outcome was inactive.

As to `CC1(C)CNc2cc(NC(=O)c3cccnc3NCc3ccncc3)ccc21`, the AC50 was 16.6 µM (active).

As for `O=C(Nc1ccccc1-c1cn2c(CN3CCNCC3)csc2n1)c1cnc2ccccc2n1`, the AC50 was 3.32 µM (active).

Take `COc1cc(C)c(Sc2cnc(NC(=O)c3ccc(CNC(C)C(C)C)cc3)s2)cc1C(=O)N1CCN(C(C)=O)CC1` (stereo not given): the AC50 is 10.5 µM (active).

For the compound `Cc1cnc(NC(=O)Nc2cc(Br)c(C)cc2OC[C@@H]2CNCCO2)cn1`, the AC50 was 8.33 µM (active).

With `CC(C)C[C@@H](N)[C@H](O)C(=O)N[C@H](C(=O)N[C@H](C(=O)N[C@@H](CC(=O)O)C(=O)O)C(C)C)C(C)C`, the result was inactive.

As to `CCOc1cc(/C=C2/C(=O)N(c3ccccc3)N=C2C)cc(Cl)c1OCC(=O)OC`, the result was inactive.

Take `N#Cc1c(NC(=O)c2cccc3ccccc23)sc2c1CCCC2`: the AC50 was 0.833 µM (active).

Regarding `CC(C)CNc1ccnc(NCc2csc(-c3ccccc3)n2)n1`, the AC50 is 16.6 µM (active).

With `COc1c(OCCCN2CCOCC2)ccc2c3n(c(=NC(=O)c4cnc(N)nc4)nc12)CCN3`, the AC50 was 0.0959 µM (active).

Take `COc1ccc(-c2ccc3c(N4CCOC[C@@H]4C)nc(N4CCOC[C@@H]4C)nc3n2)cc1CO`: the AC50 is 0.105 µM (active).

Turning to `COc1cccc2cc(-c3nc(C4CCC(C(=O)O)CC4)n4ncnc(N)c34)[nH]c12` (stereo not given), the AC50 is 2.63 µM (active).

Turning to `COc1ccc2c(c1)CC[C@@H]1[C@@H]2CC[C@]2(C)[C@@H](NCCCCCCN3C(=O)C=CC3=O)CC[C@@H]12`, the call was inactive.

As for `CC(C)c1cc(C(C)C)c(CC(=O)NS(=O)(=O)Oc2c(C(C)C)cccc2C(C)C)c(C(C)C)c1`, the AC50 was 9.34 µM (active).

`CC1(C)CCC2=C(O1)c1ccccc1C(=O)C2=O`: the AC50 was 9.34 µM (active).

As to `Nc1nc(Nc2ccc(S(N)(=O)=O)cc2)nn1C(=O)c1c(F)cccc1F`, the AC50 was 6.61 µM (active).
